# An excerpt weighted towards active compounds, which were near 2% of everything screened.
# sPLA2-III inh – Blocks human group III sPLA2 activity; QFRET BODIPY PC-A2 liposome hydrolysis, fluorescence; hit rate 0.56% among 370,000; inhibition, % at 12.2 µM;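 active = inhibition above mean plus 3 SD of compounds lying within the high and low control bounds, cut at about 19% in these data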;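 also: 0% = median of test compound wells and 100% = no enzyme DMSO wells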
# A3A deaminase – inhibitors of human APOBEC3A DNA deaminase. P31941. recombinant A3A, FAM/TAMRA ssDNA deamination fluorescence. inhibition, % at 20 µM. hit rate 0.41% among 330,000. AID 493011;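 active = at least 40% inhibition at 20 µM here, with at most 30% in a related deaminase screen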;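 also: plate controls were A3A with DMSO for no effect and wells lacking A3A enzyme for full effect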
# Target sequence (P31941 whole entry, looked up): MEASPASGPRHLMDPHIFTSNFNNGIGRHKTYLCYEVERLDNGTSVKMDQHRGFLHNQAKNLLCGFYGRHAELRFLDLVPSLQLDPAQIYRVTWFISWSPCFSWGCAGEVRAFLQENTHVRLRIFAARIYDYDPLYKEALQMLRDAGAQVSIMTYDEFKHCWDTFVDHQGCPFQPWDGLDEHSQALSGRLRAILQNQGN
# NALP1 inh – blocks the NALP1 inflammasome reconstituted in yeast | S. cerevisiae NALP1/ASC/caspase-1 growth, X-gal OD620, 72 h | inhibition, % at 10 µM | hit rate 0.61% among 280,000; in the data active = inhibition mostly above about 24%, no sharp cut-off; inactive = mostly below about 32%
# Fh CTSL1 inh – counter-screen for PFM18AAP inhibitors: inhibitors of F. hepatica cathepsin L1; inhibition, % at 5.96 µM; AID 1906; recombinant F. hepatica cathepsin L1, Z-Leu-Arg-MCA fluorescence; hit rate 0.49% among 300,000;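 active = inhibition above the mean of all tested compounds plus 3 SD, set per screening campaign, cut at about 17% in these data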;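 also: 0% = plate median of test compound wells and 100% = 1 µM Z-Phe-Ala-diazomethylketone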
# APOBEC3G inh – blocks human APOBEC3G single-stranded DNA deamination; inhibition, % at 20 µM; hit rate 0.28% among 330,000; Q9HC16; recombinant A3G, ssDNA deamination FAM/TAMRA fluorescence;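 active = inhibition of at least 40% at 20 µM, with no more than 30% in the related APOBEC3A deaminase screen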;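 also: plate controls were DMSO wells with A3G for no effect and wells lacking A3G enzyme for full effect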
# Target sequence (Q9HC16 whole entry, looked up): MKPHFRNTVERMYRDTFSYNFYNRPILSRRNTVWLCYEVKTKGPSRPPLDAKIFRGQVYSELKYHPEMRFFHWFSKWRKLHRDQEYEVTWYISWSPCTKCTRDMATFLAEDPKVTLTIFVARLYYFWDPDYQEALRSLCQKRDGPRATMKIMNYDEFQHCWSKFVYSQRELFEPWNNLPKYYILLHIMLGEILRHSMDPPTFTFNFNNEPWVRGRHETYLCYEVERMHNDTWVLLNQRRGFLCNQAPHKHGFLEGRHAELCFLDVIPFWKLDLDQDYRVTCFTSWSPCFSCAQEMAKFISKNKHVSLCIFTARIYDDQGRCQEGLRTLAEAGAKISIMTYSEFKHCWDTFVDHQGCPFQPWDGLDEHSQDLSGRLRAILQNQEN
# hGIII sPLA2 conf – human GIII-sPLA2 inhibition, confirmation | shares compounds with sPLA2-III inh | recombinant hGIII-sPLA2, BODIPY PC-A2 QFRET fluorescence | inhibition, % at 12.2 µM | hit rate 34% among 2,000 | AID 743280;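 active = mean inhibition across triplicates above the hit cutoff set in the earlier primary screen, cut at about 19% in these data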;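 also: 0% = enzyme with DMSO and 100% = DMSO wells lacking enzyme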
# BODIPY interf – counter-screen for HGIII-sPLA2 inhibitors: 535nm fluorescence interference; inhibition, % at 12.2 µM; hit rate 8.5% among 2,000; AID 743282; BODIPY FL product fluorescence interference, QFRET; shares compounds with sPLA2-III inh;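 active = average inhibition above the solvent-only control mean plus 3 SD, cut at about 6% in these data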;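 also: 0% = DMSO with substrate plus product and 100% = DMSO with substrate alone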
# BODIPY interf DR – interferes with 535nm fluorescence in dose response counter-screen; AID 743455; IC50, µM; shares compounds with sPLA2-III inh; 240 tested, under 10 active; BODIPY FL product fluorescence interference, cell-free;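 active = IC50 at or below 10 µM; inactive = IC50 above 10 µM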
# The depositor's hits bear a star; nt = no result given.
SMILES,sPLA2-III inh,A3A deaminase,NALP1 inh,Fh CTSL1 inh,APOBEC3G inh,hGIII sPLA2 conf,BODIPY interf,others
CSC1=N/C(=C/c2cccnc2)C(=O)N1Cc1ccc(Cl)cc1,32*,0,2,4,-6,3,-14,
C[C@H]1[C@@H](NC(=O)c2ccc(C(C)(C)C)cc2)CC[C@@]23CCCN2C(=O)CCC[C@@H]13,2,nt,nt,nt,nt,nt,nt,
Cc1cccc(C(=O)NC(=S)NNC(=O)COc2ccc(Cl)cc2)c1,-8,-3,13,nt,14,nt,nt,
O=C1CCC(CNc2ccccc2)N1c1ccccc1 (centres undefined),3,nt,nt,nt,nt,nt,nt,
CN(C)c1cccc(N=C2C=C(N3CCOCC3)CC(C)(C)C2)c1,-2,25,10,5,11,nt,nt,
CCN(CCNC(=O)[C@H]1C=C(OC)C(=O)C[C@H](c2ccccc2)[C@H]1C)C(C)=O,3,nt,nt,nt,nt,nt,nt,
Cc1cc(C)nc(SCc2ccc(C(=O)N/N=C/c3cccc(O)c3O)cc2)n1,26*,1,20,3,-1,38*,-29,BODIPY interf DR=>122
COc1ccc(C)cc1NCc1ccc([N+](=O)[O-])cc1,19*,-2,11,6,-4,15,-2,
C[C@@H]1CC[C@@]23COC(=O)C2=CCC[C@@H]3[C@@]1(C)CC/C(=C/CO)CO,2,2,nt,-1,-6,nt,nt,
CCNC(=S)NNC(=O)c1cccc(Br)c1,22*,0,-3,-2,-4,33*,-4,
Fc1ccc(NC(=S)NN2CCOCC2)cc1Cl,25*,6,20,-2,0,1,0,
Cc1ccc(NC(=S)NNC(=O)c2nnn(-c3ccccc3)c2C)cc1,36*,-2,26,0,-4,31*,-3,BODIPY interf DR=>122
c1ccc2nc(-c3nccs3)ccc2c1,5,-1,-5,-1,-12,nt,nt,
CCCCn1c(=O)nc2n(-c3ccc(Cl)cc3)c3ccccc3cc-2c1=O,25*,1,17,1,-5,0,-8,
CCCCCCN1CCN(C2CN(Cc3cn(CCCC(=O)OC)nn3)S(=O)(=O)C2)CC1 (centres undefined),21*,nt,nt,nt,nt,-3,-6,
COc1cccc2sc(NNC(=O)COc3ccccc3)nc12,23*,-1,-13,2,-3,16,-3,
Cc1ccc(C(=O)Nc2cc([N+](=O)[O-])ccc2C)cc1,-1,-4,2,-3,-9,nt,nt,
CCn1c(=O)n2n(c1=O)[C@H]1C[N+](Cc3ccc4c(c3)OCO4)=C(N)NC1=C(C)C2,3,nt,nt,nt,nt,nt,nt,
CN(C)S(=O)(=O)c1ccc(Cl)c(C(=O)NCCNC(=O)c2cc(S(=O)(=O)N(C)C)ccc2Cl)c1,21*,2,13,5,-1,-2,-12,
Cc1ccc2c(c1)C(=O)C(=O)N2Cc1ccc(Cl)cc1,21*,-3,nt,nt,-9,23*,1,
Cc1ccc(N2C(=O)C3C4C=CC(C4)C3C2=O)cc1 (centres undefined),4,21,20,-2,-3,nt,nt,
FC(F)(F)C1=Nc2cccc3cccc(c23)N1,28*,98,nt,nt,84,32*,12*,
CCCC1=[N+](CC(=O)c2ccccc2)CCn2c(C)ccc21,-5,-7,10,2,-9,nt,nt,
O=C(C(=O)N1CCC(CNS(=O)(=O)c2cc(C(F)(F)F)cc(C(F)(F)F)c2)CC1)c1cc2ccccc2o1,14,nt,nt,nt,nt,nt,nt,
CCOC(=O)[C@@]12CCCC3=C1N(CCC3)C(=O)[C@H]2CC(=O)NCc1cccc(C(F)(F)F)c1,-1,nt,nt,nt,nt,nt,nt,
SMILES,sPLA2-III inh,A3A deaminase,NALP1 inh,Fh CTSL1 inh,APOBEC3G inh,hGIII sPLA2 conf,BODIPY interf,others
C#CCN(Cc1ccco1)C(=O)c1nnc2c3ccccc3n(S(=O)(=O)c3ccc(C)cc3)c2n1,-3,nt,nt,nt,nt,nt,nt,
Cc1cccc(OCCNc2cc(N3CCOCC3)ccc2[N+](=O)[O-])c1,19*,2,31,0,-8,-2,-16,
O=C(NNC1OC(CO)C(O)C(O)C1O)c1cccnc1 (centres undefined),1,-1,9,0,-6,nt,nt,
CCCCN1CCN(C(=O)C2CCN(S(=O)(=O)c3ccc4[nH]c(=O)oc4c3)CC2)CC1,4,nt,nt,nt,nt,nt,nt,
CCOc1cccc(/C=N/NC(=S)Nc2ccccc2[N+](=O)[O-])c1O,24*,-1,9,-1,-1,52*,14*,
CCOC(=O)CCNC(=O)N1CCCC(CCC(=O)N(C)CCc2ccccn2)C1 (centres undefined),24*,-2,0,-2,-4,0,-10,
S=c1[nH]nc(CCc2ccccc2)n1-c1ccc(Cl)cc1,24*,-4,-20,4,-1,32*,3,BODIPY interf DR=>122
O=C(Nc1ccccc1F)C1CCN(S(=O)(=O)c2cccc3nonc23)CC1,3,-1,24,-3,-2,nt,nt,
CCn1c(-c2c[nH]c3ccccc23)n[nH]c1=S,24*,-6,-16,1,39,15,0,
C[C@H]1[C@@H](OC(=O)N2CCN(c3ccccc3)CC2)CC[C@@]23CCCN2C(=O)CCC[C@@H]13,0,nt,nt,nt,nt,nt,nt,
CN(C)S(=O)(=O)c1ccc(N2CCCC2)c(C(=O)Nc2ccccc2F)c1,3,7,nt,-3,5,nt,nt,
N#CC1(Nc2cccc(Br)c2)C(=O)Nc2ccccc21 (centres undefined),22*,-2,35,-1,-8,-18,-2,
COC(=O)c1sccc1NC(=S)Nc1cccc(F)c1,19*,-5,-6,-5,-3,5,1,
CCn1c2ccccc2c2cc(NC(=O)c3ccc(Br)o3)ccc21,21*,0,6,1,5,16,-2,
Cc1cc(N2CCN(C)CC2)nc2ccc(NC(=O)c3ccccc3F)cc12,0,2,9,-1,-9,nt,nt,
S=c1[nH]cc(-c2ccc(Cl)cc2)n1Cc1ccccc1,24*,-10,32,-4,-13,9,2,
CC(C)(C)C(=O)NC(=S)Nc1ccc(F)cc1,23*,-3,10,-3,-12,11,-4,
O=C(CSc1nnc(COc2ccc(Cl)cc2)n1Cc1ccco1)Nc1ccc2c(c1)OCO2,-14,nt,nt,nt,nt,nt,nt,
O=C(NC(=S)NNC(=O)c1ccccc1O)c1ccccc1,31*,-4,3,-1,-7,25*,-3,
Cc1ccc(C(=O)Nc2nc(C(N)Cc3ccc(C(F)(F)F)cc3)cs2)cc1 (centres undefined),23*,nt,nt,nt,nt,5,-3,
O=C(COC(=O)c1ccccc1[N+](=O)[O-])NC(=O)c1ccccc1,21*,-1,nt,1,-4,0,-6,
O=C(NNC(=O)c1ccccc1Cl)c1ccccc1Cl,-1,-3,3,2,-5,nt,nt,
O=C(OCCCCSc1nnc(-c2cccc3ccccc23)o1)c1ccc(F)cc1,-17,nt,nt,nt,nt,nt,nt,
CC(C)C1Cc2[nH]c(=S)[nH]c(=O)c2C(c2ccc(Cl)cc2)O1 (centres undefined),20*,nt,nt,nt,nt,5,-12,
COc1ccc(C(=O)NC(=S)NNC(=O)c2cccc(C)c2)cc1,27*,-1,nt,0,5,38*,-7,BODIPY interf DR=>122
Cc1cc(Br)cc(/C=N/NC(=O)c2ccc3c(c2)OCO3)c1O,36*,0,-3,-6,-8,40*,2,BODIPY interf DR=>122

# Bioassay records: PubChem, several laboratories
